Measured values reported in PubChem BioAssay AID1159580 (chemical genetic matrix, 2015).
Screen size: about 5,500 compounds; about 2,000 (36%) were called active. About 18% were inconclusive and are not listed. No stated cut-off is given here; in the data, active means normalized growth mostly below about 0.91 (no sharp cut-off); inconclusive means no clear call, values can overlap the other calls; inactive means mostly above about 0.92. The list shows a part of the results.

Assay: chemical genetic growth profiling, strain panel (AID 1159580);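 further: tested at 20 µM; growth read once vehicle control cultures reached saturation at 30 °C; 1 = growth at the plate median or of vehicle wells; lower values mean less growth of the strain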
Conditions: S. cerevisiae deletion strains, growth OD

Measured: normalized growth

Clc1ccc(Cn2c(CN3CCCC3)nc3ccccc32)cc1
inactive: locus YAL040C, strain CLN3, hits give low values 1.01 | locus YCL061C, strain MRC1 (second series), hits give low values 0.996 | locus YDR150W, strain NUM1, hits give low values 0.996 | locus YDR363W, strain ESC2, hits give low values 0.999 | locus YER002W, strain NOP16, hits give low values 1.01 | locus YNL128W, strain TEP1, hits give low values 1.04 | locus YNL175C, strain NOP13, hits give low values 1.02 | locus YNL197C, strain WHI3, hits give low values 1.04 | locus YNL224C, strain SQS1, hits give low values 1.02 | locus YNL322C, strain KRE1, hits give low values 0.989 | locus YOR083W, strain WHI5 (second series), hits give low values 1.02 | locus YPL055C, strain LGE1, hits give low values 0.932
